Screening results from PubChem BioAssay.
ELG1 repair inh: inhibitors of ELG1-dependent DNA repair in HEK293T cells | HEK293T ELG1-luciferase reporter, luminescence, 16 h; DNA damage induced by 5-fluorouridine | Potency, µM (top dose mostly 46.1 µM), inactives show at the highest dose activity change, negative = inhibition, hits mostly inhibitors | 330,000 compounds, 2.3% hits | AID 504467; note: nearly all actives have a fitted effect of over 55% in size
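Quantitative HTS, concentration-response format. 2,000 cells/well co-treated with 5-fluorouridine and compound, 16 hr in 5% CO2 at 37 °C; ONE-Glo luminescence read after 30 min.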
RORgamma inh: blocks mouse ROR gamma transcriptional activity; P51450; Drosophila S2 Gal4-RORgamma UAS-luciferase reporter, 20 h; Potency, µM (doses to about 53.6 µM), for the others: at the top dose activity change, negative = inhibition, actives largely listed as inhibitors; 310,000 compounds, 5.4% hits; note: nearly all actives have a fitted effect of over 60% in size
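Luciferase reporter read in Schneider cells carrying Gal4-RORγ (mouse) and UAS-Photinus luciferase; cells given compound 1 h before 700 uM copper sulfate induction, then incubated 20 h at ambient temperature.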
ALOX12 inh: blocks human arachidonate 12S-lipoxygenase; purified 12hLO, xylenol orange hydroperoxide absorbance; Potency, µM (top dose mostly 108 µM), inactives show at the top dose activity change, negative = inhibition, hits mostly inhibitors; 580,000 compounds, 1.1% hits; AID 1671190
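Purified human 12hLO at 150 nM in 25 mM Hepes, 0.01% Triton X-100, pH 7.0, preincubated 15 min at room temperature with compound. Reaction started with 40 uM arachidonic acid, 30 min at room temperature. Hydroperoxide measured by Fe-xylenol orange, 573/405 nm absorbance ratio.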
DT40 TDP1 no CPT: qHTS for Inhibitors of human tyrosyl-DNA phosphodiesterase 1 (TDP1): qHTS in cells in absence of CPT; 420,000 compounds, 15% hits; DT40 Tdp1-/- hTDP1 cells, no CPT, ATP luminescence, 48 h; Potency, µM (titrated, usually from 46.2 µM), for inactives: at the highest dose activity change, negative = growth inhibition, most hits filed as inhibitors; note: nearly all actives have a fitted effect of over 55% in size
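Luminescent ATP content (CellTiter-Glo) served as the growth readout. Knockout chicken DT40 cells expressing human TDP1 were exposed to compounds without camptothecin for a minimum 48 hr at 37 °C.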
VP16 counter: inhibits Gal4-VP16 luciferase reporter, ROR gamma counter-screen; 310,000 compounds, 3.5% hits; AID 2546; Potency, µM (titrated, usually from 53.6 µM), for the others: top-dose activity, negative = inhibition, usual class: inhibitors; Drosophila S2 Gal4-VP16 UAS-luciferase, luminescence, 20 h;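 note: Gal4-VP16 expression switched on by copper sulfate through the metallothionein promoter; nearly all actives have a fitted effect of over 50% in size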
TDP1 cell CPT: growth inhibition of DT40 Tdp1-/-;hTDP1 cells with camptothecin (screen for TDP1 inhibitors); Potency, µM (top dose mostly 46.2 µM), for inactives: at the top dose activity change, negative = growth inhibition, actives largely listed as inhibitors; 420,000 compounds, 12% hits; chicken DT40 Tdp1-/-;hTDP1 cells + 20 nM CPT, ATP luminescence, 48 h; note: nearly all actives have a fitted effect of over 55% in size
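Chicken DT40 Tdp1-/- cells complemented with human TDP1, 400 cells/well, exposed to compounds plus 20 nM camptothecin for at least 48 h at 37 C; viability read as ATP content by CellTiter-Glo luminescence.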
ELG1 FLuc counter: luciferase inhibition in cell-free luciferin readout for ELG1 hits; shares compounds with ELG1 repair inh; cell-free firefly luciferase luminescence counter-screen, ViewLux; Potency, µM (doses to about 46.1 µM), inactives show top-dose activity change, negative = inhibition, usual class: inhibitors; 350 compounds, 3% hits
ELG1-Luc inh: human ELG1 repair inhibition, luciferase-tagged ELG1 confirmation | shares compounds with ELG1 repair inh | HEK293T ELG1-luciferase levels, luminescence; cells co-treated with 5-fluorouridine | Potency, µM (titrated, usually from 46.1 µM), inactives show at the top dose activity change, negative = inhibition, hits mostly inhibitors | 670 compounds, 68% hits; note: nearly all actives have a fitted effect of over 55% in size
Target sequence (Q96QE3 whole entry, looked up): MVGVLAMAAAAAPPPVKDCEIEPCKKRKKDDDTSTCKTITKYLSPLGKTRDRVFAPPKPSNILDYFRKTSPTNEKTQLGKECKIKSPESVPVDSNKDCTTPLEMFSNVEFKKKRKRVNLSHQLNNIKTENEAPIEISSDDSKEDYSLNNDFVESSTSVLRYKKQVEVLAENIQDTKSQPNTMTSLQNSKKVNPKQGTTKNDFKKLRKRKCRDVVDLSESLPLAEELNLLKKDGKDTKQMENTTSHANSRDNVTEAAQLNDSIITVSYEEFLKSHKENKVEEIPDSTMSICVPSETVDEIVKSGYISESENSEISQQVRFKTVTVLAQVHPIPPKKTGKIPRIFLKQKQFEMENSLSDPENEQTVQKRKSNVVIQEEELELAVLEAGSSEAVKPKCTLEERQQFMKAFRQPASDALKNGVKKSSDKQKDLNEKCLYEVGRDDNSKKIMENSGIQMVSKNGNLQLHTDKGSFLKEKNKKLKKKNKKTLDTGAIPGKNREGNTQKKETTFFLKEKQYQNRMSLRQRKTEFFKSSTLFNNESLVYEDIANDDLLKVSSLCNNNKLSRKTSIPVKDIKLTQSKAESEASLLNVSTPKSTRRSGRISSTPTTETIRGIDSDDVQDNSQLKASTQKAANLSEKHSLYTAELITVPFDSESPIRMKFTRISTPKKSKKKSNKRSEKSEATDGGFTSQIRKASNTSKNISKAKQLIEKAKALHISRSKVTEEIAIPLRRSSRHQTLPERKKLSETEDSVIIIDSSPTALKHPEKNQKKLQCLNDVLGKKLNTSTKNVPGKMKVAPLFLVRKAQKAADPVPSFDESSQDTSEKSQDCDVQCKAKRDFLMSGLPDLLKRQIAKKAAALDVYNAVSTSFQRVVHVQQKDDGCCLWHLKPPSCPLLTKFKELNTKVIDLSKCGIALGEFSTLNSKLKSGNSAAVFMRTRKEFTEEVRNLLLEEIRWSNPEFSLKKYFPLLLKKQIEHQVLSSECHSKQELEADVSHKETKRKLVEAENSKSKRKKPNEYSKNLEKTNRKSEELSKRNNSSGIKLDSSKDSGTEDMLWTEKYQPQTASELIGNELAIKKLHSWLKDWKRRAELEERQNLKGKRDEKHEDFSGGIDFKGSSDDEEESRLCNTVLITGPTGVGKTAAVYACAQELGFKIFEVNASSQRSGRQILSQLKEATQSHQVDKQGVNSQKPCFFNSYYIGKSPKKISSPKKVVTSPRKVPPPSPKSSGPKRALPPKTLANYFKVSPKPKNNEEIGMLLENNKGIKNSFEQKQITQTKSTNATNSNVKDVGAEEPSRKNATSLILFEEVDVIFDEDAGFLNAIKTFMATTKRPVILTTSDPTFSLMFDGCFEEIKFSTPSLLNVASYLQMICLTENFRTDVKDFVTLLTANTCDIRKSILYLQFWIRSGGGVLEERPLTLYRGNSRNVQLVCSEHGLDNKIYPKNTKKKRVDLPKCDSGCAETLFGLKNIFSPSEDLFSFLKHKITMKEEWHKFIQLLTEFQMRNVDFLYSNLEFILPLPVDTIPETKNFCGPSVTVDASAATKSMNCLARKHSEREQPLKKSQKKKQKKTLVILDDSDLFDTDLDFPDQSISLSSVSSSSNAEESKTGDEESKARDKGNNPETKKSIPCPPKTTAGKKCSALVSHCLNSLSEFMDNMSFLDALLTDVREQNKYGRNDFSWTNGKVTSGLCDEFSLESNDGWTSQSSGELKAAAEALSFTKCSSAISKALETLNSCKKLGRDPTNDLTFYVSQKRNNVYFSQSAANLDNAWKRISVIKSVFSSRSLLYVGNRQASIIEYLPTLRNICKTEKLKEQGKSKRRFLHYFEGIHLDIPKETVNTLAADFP
ELG1 MMS Luc: MMS-stimulated human ELG1 repair inhibition, confirmed. Potency, µM (top dose mostly 46.1 µM), inactives show at the top dose activity change, negative = inhibition, hits mostly inhibitors. 670 compounds, 53% hits. HEK293T luciferase-tagged ELG1 level, MMS stimulated. shares compounds with ELG1 repair inh; note: nearly all actives have a fitted effect of over 60% in size
ELG1 5-FU: confirmation of ELG1 repair inhibitors: viability with 5FU. 670 tested, under 10 active. shares compounds with ELG1 repair inh. cell viability with 5-FU, ELG1-dependent repair. AID 624250. Potency, µM (titrated, usually from 46.1 µM), for the others: at the top dose activity change, negative = viability loss, most hits filed as cytotoxic;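 note: ELG1-luc HEK293T cells cotreated with 5-fluorouridine at 10 µM final; viability measured 16 h after compound addition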
ELG1 MMS viab: confirmation of ELG1 repair inhibitors: viability with MMS. shares compounds with ELG1 repair inh. Cell viability with MMS, ELG1-dependent DNA repair. Potency, µM (top dose mostly 46.1 µM), for the others: at the top dose activity change, negative = viability loss, usual class: cytotoxic. 670 compounds, 33% hits;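 note: ELG1-luc HEK293T cells co-treated with 10 µM MMS; viability read 16 h after compound addition; nearly all actives have a fitted effect of over 60% in size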
ELG1 unstim viab: unstimulated viability counter-screen for ELG1 repair hits; shares compounds with ELG1 repair inh; cell viability counter-screen, unstimulated, luminescence; Potency, µM (highest dose often 45.9 µM), for the others: at the highest dose activity change, negative = loss of viability, actives largely listed as cytotoxic; 900 compounds, 8% hits;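 note: compound exposure lasted 16 hours before reading; nearly all actives have a fitted effect of over 55% in size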
FLuc enzyme: inhibits purified firefly luciferase, counter-screen for ELG1 hits. 350 compounds, 10% hits. AID 624253. Potency, µM (highest dose often 57.5 µM), inactives show at the top dose activity, negative = inhibition, most hits filed as inhibitors. shares compounds with ELG1 repair inh. purified firefly luciferase, luminescence counter-screen
An asterisk follows results filed as active; ? = inconclusive; . = no result shown. This is a sample that favours compounds with a hit; in the whole collection about 15% have one here. Calls come from the whole dose curve; as a rule, active = well fitted curve in the direction sought with a large enough effect; inconclusive = small, poorly fitted or top-dose-only effect, or another doubt; inactive = no such curve, though single readings can be large; an effect the other way counts as inactive or inconclusive. % is set by controls: 0 for no effect and ±100 for the full control effect; potency is the fitted concentration of half-maximal effect.

SMILES	ELG1 repair inh	RORgamma inh	ALOX12 inh	DT40 TDP1 no CPT	VP16 counter	TDP1 cell CPT	ELG1-Luc inh	ELG1 MMS Luc	ELG1 5-FU	ELG1 MMS viab	ELG1 unstim viab	others
NC(=O)c1ccc(N2CCN(c3ccc(O)cc3)CC2)c([N+](=O)[O-])c1	4.11µM*	0.1%	?	16.4µM*	-0.3%	?	6.28µM*	4.7%	?	?	-1.5%
COc1ccc2c(c1OC)C(=O)N1c3ccccc3C(=O)N(c3ccccc3)C21 (stereo not drawn)	?	-25.3%	192.2%	9.2µM*	-0.3%	11.6µM*	2.23µM*	5µM*	-0.4%	?	?	ELG1 FLuc counter=-11.0%;FLuc enzyme=0.7%
COc1ccc(NC(=O)c2c(N)no[n+]2[O-])cc1	4.61µM*	16.6%	-15.7%	-26.4%	7.6%	-4.6%	13.9%	4.9%	-0.5%	-6.3%	-4.3%
Cc1nn(-c2ccc(C(=O)N3CCN(S(=O)(=O)c4ccccc4C(F)(F)F)CC3)cc2)c(C)c1Cl	3.26µM*	.	0.0%	?	.	?	7.05µM*	?	?	?	?
COc1ccc(CCNc2ncnc3sccc23)cc1OC	0.291µM*	?	-6.3%	0.291µM*	0.631µM*	0.164µM*	?	0.281µM*	-0.2%	0.397µM*	?	ELG1 FLuc counter=11.6%;FLuc enzyme=-9.6%
O=C(CC1OC(=O)c2ccccc21)Nc1cc(Cl)ccc1N1CCOCC1 (stereo not drawn)	4.11µM*	.	0.0%	?	.	-25.3%	?	-1.4%	3.9%	1.6%	-7.4%
O=c1[nH]c(N2CCOCC2)nc2c1CCN(Cc1ccc(F)c(Cl)c1)CC2	.	.	8.9%	.	.	.	.	.	.	.	.
CCCCn1c(SCC(=O)NCc2ccccc2)nc2cc(C(=O)OC)ccc2c1=O	.	.	14.3%	.	.	.	.	.	.	.	.
Cc1ccc(C2(c3noc(CN4C[C@@H](C)O[C@@H](C)C4)n3)CCCC2)cc1	-3.3%	10.6%	2.8%	?	-14.3%	?	.	.	.	.	.
Cc1noc(/C=C/c2ccco2)c1S(=O)(=O)N1CCC(C(=O)N(C)Cc2ccccc2)CC1	4.61µM*	-11.9%	?	-24.7%	-6.4%	?	3.15µM*	29.4%	?	-0.8%	-10.8%
Cc1ccc(C(=O)NCCC23CC4CC(CC(C4)C2)C3)cc1	.	.	1.4%	.	.	.	.	.	.	.	.
COc1ccccc1N1CCN([C@@H]2[C@H](O)[C@H](CO)O[C@@H]2CNS(C)(=O)=O)CC1	.	.	9.2%	.	.	.	.	.	.	.	.
Cc1ccc2c(c1)C/C(=C/c1ccc(N(C)C)cc1)C2=O	.	.	.	?	.	?	.	.	.	.	0.5%
CCOC(=O)c1nn(-c2cccc(OC)c2)c2nc(CC)c(C#N)c(=O)n12	-5.4%	-1.2%	0.0%	3.3%	-13.3%	-4.4%	.	.	.	.	.
COc1ccc(Cc2nc3ccc(C(=O)N(C)Cc4nccs4)cc3o2)cc1OC	4.11µM*	-5.3%	0.3%	?	?	10.3µM*	?	2.23µM*	9.0%	7.91µM*	?
Cc1ccc(NC(=O)Cn2cnc3ccccc32)cc1C	4.61µM*	?	-0.5%	?	?	?	3.8%	?	-7.9%	?	?
COc1ccc(CCNC(=O)CN2c3cccc4cccc(c34)S2(=O)=O)cc1OC	2.59µM*	?	13.7%	?	2.7%	-0.4%	?	19.9%	?	-1.1%	?
O=S(=O)(c1ccc2c(c1)OCCO2)N1CCN(c2ncnc3sccc23)CC1	4.61µM*	?	13.2%	2.31µM*	11.2µM*	5.17µM*	12.5µM*	1.99µM*	?	1.77µM*	?
CN(C)C(=O)N1CCC(C(=O)N2CCOC(Cc3cccc4ccccc34)C2)CC1 (stereo not drawn)	.	.	34.1%	.	.	.	.	.	.	.	.
Cc1cc2nc3n(c(=O)c2n1CC(=O)Nc1cccc(Cl)c1)CCCC3	.	.	-12.1%	.	.	.	.	.	.	.	.
CCc1cc(=O)oc2c3c(cc(OCC(=O)NCc4cccnc4)c12)OC(C)(C)CC3	3.66µM*	-28.3%	-10.8%	20.6µM*	?	?	?	16.1%	5.3%	-1.1%	?
CC1CCCCC1NC(=O)CN1C(=O)NC(C)(c2ccc(OC(F)F)cc2)C1=O (stereo not drawn)	-8.8%	5.7%	-13.7%	-27.5%	-2.5%	?	.	.	.	.	2.4%	ELG1 FLuc counter=0.6%;FLuc enzyme=4.4%
CC(=O)N1N=C(c2ccco2)CC1c1ccc(C)cc1 (stereo not drawn)	20.7%	3.1%	-12.0%	?	-5.2%	9.5%	.	.	.	.	.
